Screening data deposited in PubChem by National Center for Advancing Translational Sciences (NCATS).
An excerpt weighted towards active compounds, which were near 6.1% of everything screened.
D1 PAM – Potentiators of Human D1 Dopamine Receptor: qHTS; hit rate 0.036% among 360,000; D(1A) dopamine receptor (Homo sapiens), P21728; potentiation, % at 10 µM; HEK293 TREx D1 cells, calcium flux, dopamine EC20 potentiation; in the data active means potentiation above about 30%; further: 0% is about no effect
D1 antagonist – Antagonist of Human D 1 Dopamine Receptor: qHTS. HEK293 TREx D1 cells, calcium flux, dopamine EC80; hits give low values. activity change, negative = inhibition, % at 10 µM. hit rate 3.2% among 360,000. AID 504652, 2011; in the data active means activity change below about -30%; further: on the % scale 0 is the no-effect control and ±100 the full control effect
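Tetracycline-induced HEK293 Trex D1 cells, force-coupled to calcium, dye-loaded; compounds added and read 180 s, then EC80 dopamine added and calcium flux tracked kinetically another 180 s.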
DRD3 antagonist – qHTS of D3 Dopamine Receptor Antagonist: qHTS; D(3) dopamine receptor (Homo sapiens), P35462; D3R cells, DiscoveRx beta-arrestin luminescence, antagonist mode; hits give low values; max response, negative = inhibition, %; hit rate 2.5% among 360,000; AID 652054, 2013; in the data active means max response below about -50%; inconclusive means no clear call, values can overlap the other calls; further: on the % scale 0 is the no-effect control and ±100 the full control effect
Target sequence (P35462 whole entry, looked up): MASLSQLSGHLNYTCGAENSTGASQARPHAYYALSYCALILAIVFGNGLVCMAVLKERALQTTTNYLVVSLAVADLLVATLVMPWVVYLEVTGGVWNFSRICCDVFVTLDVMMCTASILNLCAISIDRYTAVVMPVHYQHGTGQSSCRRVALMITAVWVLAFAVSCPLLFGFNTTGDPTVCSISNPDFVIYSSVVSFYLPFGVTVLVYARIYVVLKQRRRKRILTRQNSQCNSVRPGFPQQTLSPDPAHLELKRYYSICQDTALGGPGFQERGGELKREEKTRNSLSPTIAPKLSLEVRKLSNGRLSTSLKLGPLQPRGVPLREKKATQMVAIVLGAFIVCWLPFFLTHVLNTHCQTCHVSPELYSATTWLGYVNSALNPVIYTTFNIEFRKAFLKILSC
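Cells plated overnight at 1500 cells/well, then exposed to library compounds with dopamine controls for 90 minutes at 37 degrees C. DiscoveRx reagent added for 30–60 minutes at room temperature; luminescence read, quantitative HTS format.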
D1 agonist – Allosteric Agonists of the Human D1 Dopamine Receptor: qHTS; D(1A) dopamine receptor (Homo sapiens), P21728; HEK293 T-REx D1 cells, calcium flux, agonist mode; activation, % at 2 µM; hit rate 1% among 360,000; AID 504660, 2011; in the data active means activation above about 30%; further: 0% is about no effect
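Inducible HEK293 T-REx D1 cells, force-coupled to calcium signalling, were plated at 4000 cells/well with tetracycline and held overnight at 30 C. After no-wash calcium dye loading, compound-evoked calcium rise over 180 s flagged agonists.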
D3 ag – qHTS of D3 Dopamine Receptor Agonist: qHTS; hit rate 0.58% among 410,000; max activation, %; AID 652048, 2013; D3R DiscoveRx beta-arrestin cells, luminescence, 90 min; in the data active means max activation above about 30%; further: 0% is about no effect
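Cells at 1500/well, incubated overnight, then treated with pinned compounds (dopamine as control) for 90 min at 37 degrees C. DiscoveRx reagent added for 30 - 60 minutes at room temperature; luminescence read.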
* hit, by the source's call; u = inconclusive; x = no result shown.

SMILES | D1 PAM | D1 antagonist | DRD3 antagonist | D1 agonist | D3 ag
O=C(CN(c1ccccc1)S(=O)(=O)c1ccccc1)N1CCN(Cc2ccc3c(c2)OCO3)CC1 | -2 | 10 | -67* | 5 | -20
CC1CCN(c2c(NCC3CCC(C(=O)NCc4ccccc4)CC3)c(=O)c2=O)CC1 (stereo not given) | 2 | 23 | -61* | -3 | 1
Cc1cccc(N(C2C=CS(=O)(=O)C2)S(=O)(=O)c2ccccc2)c1 (stereo not given) | -5 | -60* | -5 | 0 | -6
CCOc1ccccc1NC(=O)c1sc2nc3n(c(=O)c2c1C)CCCCC3 | 3 | 17 | x | -1 | -5
CC(=C\c1ccccc1)/C=C1/SC(=S)N(CC(=O)O)C1=O | x | x | x | x | -1
COc1ccc(CCNC(=O)c2ccccc2NC(=O)CN2CCN(c3ccccc3O)CC2)cc1 | -5 | 4 | 13 | -1 | 26
COc1cccc(N2CC(C)Cn3c2nc2c3c(=O)n(CCN3CCOCC3)c(=O)n2C)c1 (stereo not given) | -4 | 4 | -64* | 4 | -5
Cc1ccc(C2C(C#N)=C(N)SC(N)=C2C#N)cc1 | -2 | 0 | -1 | 18 | 4
Cc1ccsc1C(=O)Nc1nnc(-c2ccco2)o1 | -2 | 0 | -65* | 1 | -4
O=C(C(c1ccccc1)c1ccccc1)N1CCCc2ccccc21 | -7 | 1 | -61* | 4 | 0
C=CCSc1nnc(NC(=O)C2CC(=O)N(c3ccc4c(c3)OCCO4)C2)s1 (stereo not given) | x | x | -9 | x | 3
COc1ccc(S(N)(=O)=O)cc1C(=O)OCC1CCCCC1 | -7 | 8 | 2 | 2 | 16
CCN(CC)c1ccc(C(=C2C=CC(=[N+](CC)CC)C=C2)c2ccccc2)cc1 | x | x | -105* | x | -16
Cc1cc2ccccc2n1CCNCc1c(C(=O)N2CCOCC2)nc2ccccn12 | -1 | 1 | 11 | 5 | -10
Nc1cc(=O)[nH]c2nnc(SCC(=O)Nc3cccc4ccccc34)n12 | 3 | -45* | 3 | 0 | 7
CC(=O)c1ccc(NS(=O)(=O)c2ccc3c(c2)CCC(=O)N3)cc1 | 0 | -16 | 0 | 4 | -2
N#Cc1c(N)nc(N2CCCC2)c(C#N)c1-c1ccc(Cl)cc1 | -13 | -57* | -16 | 3 | 1
COc1ccc(/C=C/C(=O)OCC(=O)NCCc2ccccc2)c(OC)c1 | x | x | 7 | x | -6
CCOCCCNC(=O)c1ccc2c(=O)n(CCc3ccc(OC)c(OC)c3)c(=O)[nH]c2c1 | -1 | -6 | x | 2 | 3
CC(C)(C)NC(=O)C(c1ccncc1)N(CC1CCCO1)C(=O)Cn1nnc(-c2ccc(F)cc2)n1 (stereo not given) | 6 | 14 | -21 | 0 | -6
CCN(CC)C(=O)c1c(-c2ccccc2)c(-c2ccccc2)nn(C)c1=O | 0 | -11 | x | 0 | 5
C/C=C(\C)CN1CCN(c2ccccc2)CC1 | -2 | -24 | -71* | 3 | -7
Cc1ccc(C)c(S(=O)(=O)Nc2ccc(S(=O)(=O)Nc3onc(C)c3C)cc2)c1 | -5 | -19 | -52* | 1 | 1
COc1cc(N)c(Cl)cc1C(=O)N[C@H]1CCN(CCCOc2ccc(F)cc2)C[C@H]1OC | -2 | -3 | -77* | 12 | -93
Cc1cccc2cc(C#N)c(SCC(=O)Nc3ccccc3N3CCOCC3)nc12 | 0 | 1 | 121 | 5 | 3
COC(=O)c1ccc(-n2c(C)cc(C(=O)CSc3cccc[n+]3[O-])c2C)cc1 | -9 | 9 | 12 | 3 | 16
COc1ccc(-c2nnn(CC(=O)N(CCCN3CCOCC3)C(C(=O)NC3CCCC3)c3ccco3)n2)cc1 (stereo not given) | 1 | -32* | 3 | 4 | -16
CC(=O)c1cc(C#N)c(Oc2ccc(Cl)cc2Cl)nc1C | x | x | -56* | x | 3
C(=C\c1ccccc1)/CN1CCN(c2ncnc3c2oc2ccccc23)CC1 | -4 | -10 | 8 | 9 | 40*
Cc1ccc(NC(=O)CSc2nc3nn(-c4ccccc4)c(=O)c-3c3n2CCCCC3)cc1F | x | x | -14 | x | -1
